About 700 (0.21%) of roughly 340,000 compounds were called active. The sample holds actives, similar compounds and a random draw of the others, so the mix is not that of the screen. Unmarked numbers belong to inactive results. Cut-off read from the data, not from the text of the source: active = inhibition above about 22% (passing the limit was not always enough); inactive = the rest.

By inhibition is commonly meant the relative decrease from the control value, in per cent.

The target of the test is Mu-type opioid receptor (Homo sapiens) + Delta-type opioid receptor (Homo sapiens) (UniProt P35372+P41143). The test can be described thus: OPRM1-OPRD1 heterodimer inverse agonism – cell-based, luminescence, primary screen (AID 504357).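 Note: 0% = cells with DMSO and 100% = wells without cells with DMSO.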 Conditions: cell-based MOR-DOR heterodimer luminescence, at 9.3 µM, active compounds read high.
Sequence of Mu-type opioid receptor (Homo sapiens) + Delta-type opioid receptor (Homo sapiens) (P35372 whole entry, looked up): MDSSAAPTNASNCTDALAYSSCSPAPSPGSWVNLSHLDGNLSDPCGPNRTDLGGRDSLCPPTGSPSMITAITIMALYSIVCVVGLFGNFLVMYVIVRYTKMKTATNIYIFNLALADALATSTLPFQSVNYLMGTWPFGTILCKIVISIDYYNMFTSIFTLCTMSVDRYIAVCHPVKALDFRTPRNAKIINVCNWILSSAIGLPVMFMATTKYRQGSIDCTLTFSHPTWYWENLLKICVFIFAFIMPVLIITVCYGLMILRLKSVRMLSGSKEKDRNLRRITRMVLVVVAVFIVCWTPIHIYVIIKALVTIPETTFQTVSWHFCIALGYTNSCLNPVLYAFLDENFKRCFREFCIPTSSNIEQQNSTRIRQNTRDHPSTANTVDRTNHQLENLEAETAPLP
Sequence of Mu-type opioid receptor (Homo sapiens) + Delta-type opioid receptor (Homo sapiens) (P41143 whole entry, looked up): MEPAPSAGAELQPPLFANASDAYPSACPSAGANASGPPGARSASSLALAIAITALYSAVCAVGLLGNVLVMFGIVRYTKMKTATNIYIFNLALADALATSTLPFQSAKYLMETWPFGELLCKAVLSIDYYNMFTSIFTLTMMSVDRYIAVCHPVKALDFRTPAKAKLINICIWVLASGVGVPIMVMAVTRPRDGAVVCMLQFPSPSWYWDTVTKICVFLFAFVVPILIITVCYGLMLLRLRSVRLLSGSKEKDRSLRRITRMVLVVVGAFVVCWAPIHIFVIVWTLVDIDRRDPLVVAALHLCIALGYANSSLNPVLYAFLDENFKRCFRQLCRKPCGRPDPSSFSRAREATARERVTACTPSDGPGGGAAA
On to `CCOC(=O)c1c(N)n(Cc2ccccc2)c2nc3ccccc3nc12`, for which the inhibition was 37% (active). Take `CC1=CC(=Cc2sc3ccccc3[n+]2C)C=C(C)O1`: the inhibition was 17.5% (active). As to `CC(=O)OC1C2(CC3N4C(=O)C5(CO)SSC4(CC31O)C(=O)N5C)OC(C)C(C)(C)C2=O` (stereo not given), the inhibition was 102% (active). The value for `CCC(=O)CC(c1ccc([N+](=O)[O-])cc1)c1c(O)c2ccccc2oc1=O` (stereo not given) was 14.4%. In the case of `O=C(OCCN1CCOCC1)C1(c2ccccc2)CCCC1`, the inhibition is 1.05%. On to `CCOC(=O)c1c(N)n(CCN2CCOCC2)c2nc3ccccc3nc12`, for which the inhibition is 30.9% (active). As to `COc1cc(Cn2c(N)c(C(=O)NCc3ccco3)c3nc4ccccc4nc32)cc(OC)c1OC`, the inhibition is 1.03%. For `Clc1ccc2nc3c(c(-c4ccccc4)c2c1)CNCC3`, the inhibition is 8.41%. As for `COC(=O)C1=C(c2ccc(F)cc2OCc2ccccc2)C[C@@H]2CC[C@H]1N2C(=O)NCc1ccc2[nH]ccc2c1`, the inhibition was -2.75%. The value for `CN(C)S(=O)(=O)c1cc(C(=O)N2CCC(C(=O)O)(c3ccccc3)CC2)ccc1Cl` was 19.2%; that for `CC(C)Nc1nc(Cl)nc(NC(C)C)n1` was 6.88%. Under `CNCC(O)c1cc(F)c(OCc2ccccc2)c(OCc2ccccc2)c1F` (stereo not given) stands -9.33%; under `CCC(=O)OC(Cc1ccccc1)(c1ccccc1)C(C)CN(C)C` (stereo not given), 8.03%. In the case of `CC/C(=N\NC(=O)c1ccccc1O)c1c(O)n(Cc2ccccc2)c(=O)[nH]c1=O`, the inhibition is 9.92%. For `CC(C)(C)c1ccc(OC(=O)N2CCCCC2)cc1`, the inhibition is -27.7%. With `Cc1nn(-c2ccccc2)c(C)c1NC(=O)COC(=O)Cc1ccccc1`, the inhibition is 21%. Turning to `CC(=NCc1ccc2c(c1)OCO2)c1c(O)[nH]c(=O)[nH]c1=O`, the inhibition was -10.5%.

Regarding `O=C(NC(c1ccc(Cl)cc1)P(=O)(Oc1ccccc1)Oc1ccccc1)OCc1ccccc1` (stereo not given), the inhibition is -3.43%. As for `CN(C)CC1CCCCC1=O` (stereo not given), the inhibition was 10.9%. With `CCc1nnc(NS(=O)(=O)c2ccc(N=Cc3c(O)n(-c4ccccc4)c(=O)[nH]c3=O)cc2)s1`, the inhibition was 14.4%.

For the origin of these results see PubChem BioAssay AID504357 (The Scripps Research Institute Molecular Screening Center, 2011).
